FLuc counter – qHTS profiling assay for firefly luciferase inhibitor/activator using purifed enzyme and Km concentrations of substrates (counterscreen for miR-21 project) | Potency, µM (highest dose often 57.5 µM), for the others: at the top dose activity change, negative = inhibition, usual class: inhibitors | 360,000 compounds, 6.9% hits | Luciferin 4-monooxygenase (Photinus pyralis), P08659 | purified FLuc, Km substrates, luminescence inhibition | AID 588342, 2011;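 note: plate controls were vehicle for no effect and reference inhibitor for full effect; nearly all actives have a fitted effect of over 55% in size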
Target sequence (P08659 whole entry, looked up): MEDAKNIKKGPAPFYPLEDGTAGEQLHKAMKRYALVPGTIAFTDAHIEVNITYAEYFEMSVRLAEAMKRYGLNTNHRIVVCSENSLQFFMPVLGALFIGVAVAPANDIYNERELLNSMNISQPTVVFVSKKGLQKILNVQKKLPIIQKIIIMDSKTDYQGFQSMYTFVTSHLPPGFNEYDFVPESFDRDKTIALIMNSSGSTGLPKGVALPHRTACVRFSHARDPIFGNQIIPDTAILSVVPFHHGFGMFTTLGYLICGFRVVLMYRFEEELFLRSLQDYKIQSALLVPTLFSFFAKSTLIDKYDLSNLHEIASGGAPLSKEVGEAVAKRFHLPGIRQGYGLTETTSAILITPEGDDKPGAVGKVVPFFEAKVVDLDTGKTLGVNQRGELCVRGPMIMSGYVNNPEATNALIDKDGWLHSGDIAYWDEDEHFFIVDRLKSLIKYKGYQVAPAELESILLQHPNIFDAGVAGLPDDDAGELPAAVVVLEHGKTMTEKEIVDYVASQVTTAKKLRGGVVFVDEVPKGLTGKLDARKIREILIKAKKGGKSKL
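Purified P. pyralis luciferase, 10 nM final, with Km-level 10 uM D-luciferin and 10 uM ATP in 50 mM Tris acetate pH 7.5, 10 mM Mg acetate, 0.01% Tween-20, 0.05% BSA; 6-point qHTS titration about 60 µM downward; luminescence read.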
SMN2 splice enh – qHTS Assay for Enhancers of SMN2 Splice Variant Expression; HEK293 SMN2-luciferase splicing reporter, luminescence, 30-36 h; Potency, µM (series often up to 46.1 µM), for the others: top-dose activity change, positive = activation, hits mostly activators; 210,000 compounds, 2.8% hits; AID 1458, 2008; note: % of control where 0% means no effect; nearly all actives have a fitted effect of over 55% in size
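HEK293 cells carry an SMN2 […]–luciferase reporter in which exon 7 inclusion puts luciferase in frame. Cells were plated 10-12 h before compound addition, then incubated 30-36 h at 37C. ONE-Glo luminescence was read; sodium butyrate at 4.5 mM final served as control.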
ELG1 repair inh – qHTS screen for small molecules that inhibit ELG1-dependent DNA repair in human embryonic kidney (HEK293T) cells expressing luciferase-tagged ELG1 | Potency, µM (doses to about 46.1 µM), for the others: at the top dose activity change, negative = inhibition, actives largely listed as inhibitors | HEK293T ELG1-luciferase reporter, luminescence, 16 h; DNA damage induced by 5-fluorouridine | 330,000 compounds, 2.3% hits; note: % is set by controls: 0 for no effect and ±100 for the full control effect; nearly all actives have a fitted effect of over 55% in size
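Cells (2,000 per well) received 5-fluorouridine plus test compound or DMSO and were incubated 16 hr at 37 °C, 5% CO2. Luciferase activity was read by luminescence 30 min after ONE-Glo addition; signal suppression marked inhibition of damage-induced ELG1 function.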
Rab9 promoter act – qHTS Assay for Rab9 Promoter Activators; Huh7 Rab9 promoter-luciferase reporter, luminescence, 24 h; Potency, µM (doses to about 9.22 µM), without a hit: top-dose activation, negative = inhibition, hits mostly activators; 320,000 compounds, 2.8% hits; AID 485297, 2010; note: % of control where 0% means no effect; nearly all actives have a fitted effect of over 60% in size
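Promoter activation is measured as luciferase luminescence in Huh7 cells stably transfected with a Rab9 promoter–luciferase construct, following 24 h compound exposure at 37 °C and 10 min reagent incubation at ambient temperature.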
NPC1 promoter act – qHTS Assay for NPC1 Promoter Activators. Potency, µM (highest dose often 9.22 µM), for inactives: at the highest dose activation, hits mostly activators. 320,000 compounds, 2.4% hits. Huh7 NPC1 promoter luciferase reporter, 24 h; note: % of control where 0% means no effect; nearly all actives have a fitted effect of over 60% in size
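Huh7 reporter cells (NPC1 promoter driving luciferase) are dosed with compound for 24 h at 37 °C, 5% CO2; luciferase detection reagent is then added and luminescence measured after 10 min at ambient temperature.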
ELG1 genotox – qHTS screen for small molecules that induce genotoxicity in human embryonic kidney (HEK293T) cells expressing luciferase-tagged ELG1. HEK293T ELG1-luciferase reporter, luminescence, 16 h. Potency, µM (doses to about 46 µM), inactives show at the top dose activity change, positive = activation, hits mostly activators. 330,000 compounds, 1.3% hits; note: % of control where 0% means no effect; nearly all actives have a fitted effect of over 60% in size
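Step 1: seed 2,000 HEK293T ELG1-luciferase cells per well. Step 2: add compound or DMSO, incubate 16 hr at 37 °C. Step 3: ONE-Glo, 30 min at room temperature, read luminescence.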
* = called active by the depositor; ? = inconclusive; . = not tested or not shown; [ ] = dose if it differs, or a comment. Rows were chosen to be rich in hits. Some 9.3% of all compounds tested hit in one or more screens of this group. Calls come from the whole dose curve; as a rule, active = well fitted curve in the direction sought with a large enough effect; inconclusive = small, poorly fitted or top-dose-only effect, or another doubt; inactive = no such curve, though single readings can be large; an effect the other way counts as inactive or inconclusive. Potency is the fitted concentration of half-maximal effect.

SMILES	FLuc counter	SMN2 splice enh	ELG1 repair inh	Rab9 promoter act	NPC1 promoter act	ELG1 genotox
CC(=O)Nc1ccc(-c2nnc3n(CC(C)C)c(=O)c4ccccc4n23)cc1	-10.6%	.	.	.	.	.
Cc1nnc2n1N=C(c1ccc(F)cc1F)CS2	.	.	11.2%	-7.8%	0.2%	7.0%
Cc1ccc(C)c(N2CCN(C(=O)C3CCN(c4nnc(N5CCCC5=O)s4)CC3)CC2)c1	-8.9%	-47.7%	14.6µM*	-10.1%	-5.4%	-12.0%
Cc1nn(-c2ccccc2)c(C)c1/C=N/NC(=O)c1cc(-c2cccc3ccccc23)n[nH]1	10.7µM*	3.8%	16.4µM*	-1.1%	-1.7%	-8.4%
CCC(=O)N1c2ccccc2CC1C(=O)NCc1ccccc1C (configuration not stated)	-4.2%	.	.	.	.	.
O=C(Nc1ccc(C(=O)N2CCCC2)cc1)c1ccccc1F	?	?	?	?	?	8.2µM*
c1ccc2c[n+](CCCC[n+]3ccc4ccccc4c3)ccc2c1	.	-10.1%[9.22 µM]	.	.	.	.
COc1ccc(/C=C/c2nnc(NC(=O)COc3ccccc3)s2)cc1	-3.4%	.	0.1%	-1.2%	3.9%	-0.5%
COc1ccc(NC(=O)c2cccc(OS(=O)(=O)N(C)C)c2)cc1	6.01µM*	11.2µM*	?	2µM*	1.58µM*	8.5%
COc1cc([N+](=O)[O-])cc(/C=N\NC(=O)C2COc3ccccc3O2)c1O (configuration not stated)	-4.6%	.	-20.4%	-6.6%	-1.3%	-0.8%
C=C(C)Cn1c(Sc2nc3ccccc3[nH]2)nc2c1c(=O)[nH]c(=O)n2C	-1.6%	3.8%	25.9µM*	6.3%	6.4%	-7.3%
COc1ccc(OCCSc2nnnn2C2CCCCC2)cc1	?	18.0%	24.4%	18.9%	0.7%	18.7%
CCN(c1ccccc1)S(=O)(=O)c1cccc(C(=O)Nc2ccc(C)cn2)c1	0.3%	.	?	0.2%	-3.6%	-11.0%
COC(=O)c1ccc(C2C=C(c3ccc(Cl)cc3)Nc3nc4ccccc4n32)cc1 (configuration not stated)	6.75µM*	.	.	.	.	.
O=C(Nc1cc2ccc(O)cc2oc1=O)c1ccccc1	5.36µM*	.	.	.	.	.
Cc1nn2cc(-c3ccc(OC(C)C)cc3)nc2s1	1.35µM*	6.4%	.	.	.	.
O=C(N/N=C/c1ccccn1)c1ccccc1	10.7µM*	11.2µM*	?	3.55µM*	?	?
O=C(NCc1ccc(Cl)cc1)c1cccc(NC(=O)c2ccccc2)c1	-16.2%	-47.4%	18.4µM*	-1.3%	-4.3%	-11.9%
Cc1nc2cc(-c3ccccc3)ccc2o1	12µM*	-12.4%	?	2.1%	7.7%	6.6%
CC(=O)C(C)Oc1ccc2c3c(c(=O)oc2c1)CCCCC3 (configuration not stated)	21.3µM*	?	?	2.82µM*	?	9.2µM*
CCOC(=O)c1sc(-n2[nH]c(C)cc2=O)nc1C	15.1µM*	-3.3%	1.7%	2.4%	11.1%	1.9%
COc1ccccc1CN1C[C@@H]2C[C@@H](C3=Cc4cc(Cl)ccc4OC3)N3CCC[C@@]23C1=O	4.7%	.	-15.7%	6.4%	2.0%	-13.9%
Cc1cc(C)c2c(=O)cc(C(=O)Nc3nc4ccc(F)cc4s3)oc2c1	-0.2%	4.2%	.	.	.	.
CCN(CC)C(=O)c1ccc(COc2ccccc2Cl)cc1	?	-40.4%	-2.1%	-0.4%	3.7%	?
CC(=O)c1ccc(N2CCN(C(=O)c3ccco3)CC2)c(F)c1	-22.9%	2.82µM*	?	?	?	?
SMILES	FLuc counter	SMN2 splice enh	ELG1 repair inh	Rab9 promoter act	NPC1 promoter act	ELG1 genotox
C[C@@H]1COC(=O)[C@@H](CC(=O)OC(C)(C)C)C/C=C\C[C@@H](CC(=O)N[C@H](CO)Cc2ccccc2)C(=O)N1	.	.	-1.0%	.	.	3.7%
O=C1CCN(Cc2cccnc2)CCN1[C@H](CO)Cc1ccccc1	0.2%	.	19.0%	-2.4%	1.3%	3.6%
O=C(Oc1ccc2ccccc2c1Br)N1CCCCCC1	1.35µM*	11.2µM*	?	0.631µM*	0.501µM*	?
N/C(=N\OC(=O)c1cccc(F)c1)c1cccc([N+](=O)[O-])c1	1.51µM*	.	?	20.6%	25.7%	?
COc1ccc(CN2C(=O)CS/C2=N/N=C/c2ccccc2)cc1	16.9µM*	.	21.6%	23.2%	15.7%	?
COc1ccc(NC(=O)Nc2ccccc2SC)c(OC)c1	-4.0%	4.5%	5.1%	-1.6%	6.2%	10.0%
CCOC(=O)c1cc(-c2ccccc2C)nn1Cc1cc(CC)no1	16.9µM*	.	?	26.1%	17.3%	7.1%
CC1CCCCN1Cc1c(O)ccc2c(=O)c(-c3ccccc3Cl)c(C(F)(F)F)oc12 (configuration not stated)	-3.3%	-12.9%	.	.	.	.
COc1ccc(CC(=O)N2CCN(S(=O)(=O)c3cc(Cl)ccc3Cl)CC2)cc1	-0.6%	.	-7.7%	1.0%	0.5%	1.2%
CCC(C)NC(=O)c1sc2nc(C)c(C(=O)Nc3ccc(C)cc3C)c(-c3ccc(Br)cc3)c2c1N (configuration not stated)	-2.5%	17.3%	.	.	.	.
Cc1cc(C)c(C#N)c(N2CCN(CCOc3ccc(Cl)cc3)CC2)n1	1.4%	-25.6%	18.4µM*	?	0.1%	4.0%
O=C(COc1ccccc1)Nc1ccccc1C(=O)NC1CC1	0.4%	.	0.0%	1.0%	0.1%	-6.9%
O=C(Oc1ccc(-c2cnc3ccccc3n2)cc1)c1ccc(Cl)c([N+](=O)[O-])c1	?	?	?	3.0%	11.7%	8.2µM*
COc1ccc2cc(CCC(C)=O)ccc2c1	?	12.6µM*	.	?	?	.
COc1ccc(-c2cc(C(=O)NCCCN3CCOCC3)c3ccccc3n2)cc1OC	-16.6%	.	2.1%	0.9%	-3.6%	-1.7%
CN(C(=O)COc1ccccc1C(=O)NCCOc1ccccc1)c1ccccc1	?	-106.0%	10.3µM*	-20.2%	-1.8%	-13.0%

Assay outcomes: PubChem, National Center for Advancing Translational Sciences (NCATS)
